Test results from PubChem BioAssay AID1489 (National Center for Advancing Translational Sciences (NCATS), 2009).
Results filed as inconclusive are left out. Values without a mark were called inactive. Calls of active or inactive are those of the source. Calls come from the whole dose curve; as a rule, active = well fitted antagonist curve with a large enough effect in the main read-out, with a control signal flat; inconclusive = small, poorly fitted or top-dose-only effect; inactive = no such curve, though single readings can be large or run the other way.

The molecules below were run against Neuropeptide S receptor (Homo sapiens) (UniProt Q6W5P4) (assay: Confirmation Concentration-Response Assay for Antagonists of the Neuropeptide S Receptor: Calcium Signal Transduction). Conditions: CHO-NPSR cells, NPS-induced calcium flux, FDSS; series mostly up to 19.3 µM; activity change, negative = inhibition: at the top concentration.
Chain of Neuropeptide S receptor (Homo sapiens) (Q6W5P4 whole entry, looked up): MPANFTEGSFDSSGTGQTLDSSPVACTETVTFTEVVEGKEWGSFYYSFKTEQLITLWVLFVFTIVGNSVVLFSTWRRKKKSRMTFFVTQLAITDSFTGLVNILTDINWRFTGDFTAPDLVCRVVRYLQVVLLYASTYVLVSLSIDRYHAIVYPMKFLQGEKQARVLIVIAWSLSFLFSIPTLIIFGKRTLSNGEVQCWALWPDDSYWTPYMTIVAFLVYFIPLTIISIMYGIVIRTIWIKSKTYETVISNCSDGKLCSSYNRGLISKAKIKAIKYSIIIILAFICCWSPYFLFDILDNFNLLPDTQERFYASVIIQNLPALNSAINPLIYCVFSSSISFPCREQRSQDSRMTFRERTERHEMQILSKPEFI
Procedure, shortened: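 Calcium flux was measured by kinetic fluorescence in dye-loaded CHO-NPSR cells, first after compound addition (210 s), then after NPS challenge (60 nM in stimulation reagent, 140 s). Hill-equation fitting gave AC50.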

| Compound | activity change, negative = inhibition [%] | Potency |
| --- | --- | --- |
| O=[N+]([O-])c1ccc(-c2nc(C(Cl)Cl)c3ccccc3n2)cc1 | -23.4 |  |
| O=C(O)C1CCN(c2nc(-c3ccccc3)nc3c2oc2ccccc23)CC1 | -15.4 |  |
| Cc1oc2c(c1C(=O)NCc1cccnc1)C(=O)c1ccccc1C2=O | 16.4 |  |
| CCCCOc1ccc(OCCCN2CCOCC2)cc1 | 2.69 |  |
| O=C1CC(NCc2ccncc2)C(=O)N1c1ccccc1 (stereo not drawn) | 7.53 |  |
| Cc1nn(C(=O)c2cccs2)c(N)c1-c1ccccc1 | 0.372 |  |
| CCC(C)(C)NC(=O)Cc1ccc(C)cc1 | 10.7 |  |
| CCOc1ccc(N2C(=O)CC(NCCc3ccncc3)C2=O)cc1 (stereo not drawn) | 12.8 |  |
| COc1ccc(/C=C2\CCCC3C2=NN(C(=O)c2ccco2)C3c2ccc(OC)c(OC)c2)cc1OC (stereo not drawn) | 14.6 |  |
| CN(Cc1cc(=O)[nH]c2ccccc12)C(=O)c1ccccc1 | -1.96 |  |
| Cc1ccc2nc3ccc(N4CCCCCCC4)nn3c(=O)c2c1 | -5.95 |  |
| O=[N+]([O-])c1cc2c(cc1/C=N/n1c(-c3ccccc3)n[nH]c1=S)OCO2 | -1.53 |  |
| O=C(NCCCN1CCOCC1)c1cc2c(=O)[nH]c3ccccc3c2s1 | 4.7 |  |
| COc1ccc(N=C2S/C(=C\c3ccc(N4CCOCC4)o3)C(=O)N2CCc2c[nH]c3ccccc23)cc1 |  | 2.24 µM (active) |
| CCN(CC)S(=O)(=O)c1ccc2c(c1)nc(SC(C)C(N)=O)n2-c1ccc(OC)cc1 (stereo not drawn) | -17.6 |  |
| Cc1cccnc1NC(=O)c1c(O)c2cccc3c2n(c1=O)CCC3 | -5.87 |  |
| COc1cccc2sc(Nc3nc(-c4ccccn4)cs3)nc12 |  | 3.16 µM (active) |
| O=C(O)CCCCCNc1nc(=S)[nH]c2ccccc12 | -0.723 |  |
| COc1ccc(N(CC(=O)Nc2cccc(SC)c2)S(C)(=O)=O)cc1Cl | -16.1 |  |
| c1ccc(-c2ccc(-c3nc(-c4cccnc4)no3)cc2)cc1 | -15.9 |  |
| CN(C)C(=O)Oc1cccc([N+](C)(C)C)c1 | 20.5 |  |
| COc1cccc(N2CCN(c3ncnc4c3[nH]c3ccc(F)cc34)CC2C)c1 (stereo not drawn) |  | 0.631 µM (active) |
| CN(C)c1ccc(N=Cc2ccco2)cc1 | -23.3 |  |
